From PubChem BioAssay AID449762 (Southern Research Specialized Biocontainment Screening …, 2010)
Hit rate of the full screen: of about 330,000 compounds, about 1,900 (0.58%) were called active. Not shown: some 4% with an inconclusive outcome. Rule as the data show it: inconclusive = inhibition above about 70% without an active follow-up result; inactive = below that. A selection follows. Results with a measured potency or affinity are listed apart.

Experiment: M. tuberculosis growth inhibition, HTS (AID 449762);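 also: bacterial growth assessed after seven days of incubation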
Conditions: M. tuberculosis H37Rv growth inhibition, 7H9 media; at 25 µM; active compounds read high

Row | Structure (SMILES) | inhibition
1 | Cc1cc(C(=O)NCCC(C)C)c2ccccc2n1 | -3.78% (inactive)
2 | CC(C)(C)c1ccc(OCCNCc2ccccc2)cc1 | 14.6% (inactive)
3 | C[N+](C)(CCOc1ccccc1)Cc1ccccc1 (tested in a mixture with another compound) | -1.38% (inactive)
4 | CN(Cc1ccco1)C(=O)c1ccc(S(=O)(=O)N2CCCCCC2)cc1 | 2.26% (inactive)
5 | COc1ccc(COC(=O)c2ccc(C)c(S(=O)(=O)N3CCOCC3)c2)cc1F | -4.83% (inactive)
6 | C[n+]1c(-c2ccccc2)cc(-c2ccc(O)cc2)cc1-c1ccccc1 | 3.36% (inactive)
7 | C[n+]1c(-c2ccccc2)cc(-c2ccc(Cl)cc2)cc1-c1ccccc1 | -0.15% (inactive)
8 | COCCCNC(=O)CN(c1cc(C(F)(F)F)ccc1Cl)S(C)(=O)=O | -8.65% (inactive)
9 | COC(=O)c1c(C)nn(-c2ccc(OC(F)(F)F)cc2)c1-c1snnc1C | 5.4% (inactive)
10 | COc1ccc(CCN(C)C(=O)C2CC(=O)N(Cc3ccc(C)cc3)C2)cc1OC (stereo not given) | -4.64% (inactive)
11 | O=C1Nc2ccc(Br)cc2C1(O)c1ccccc1 (stereo not given) | -1.54% (inactive)
12 | O=C1NC2(Nc3ccccc31)C(=O)Nc1ccc(Br)cc12 (stereo not given) | 6.01% (inactive)
13 | O=C(Nc1ccc([N+](=O)[O-])cc1)c1cccc(S(=O)(=O)Nc2ccccn2)c1 | -2.42% (inactive)
14 | COc1ccc(-n2cc3ccc([N+](=O)[O-])cc3n2)cc1 | -3.43% (inactive)
15 | COc1ccccc1-n1cc2ccc([N+](=O)[O-])cc2n1 | -3.35% (inactive)
16 | O=[N+]([O-])c1cnc2ccccc2c1 | -7.59% (inactive)
17 | O=c1c2c([N+](=O)[O-])cc([N+](=O)[O-])cc2nc2ccccn12 | 4.66% (inactive)
18 | C[C@H](CO)N1C[C@H](C)[C@@H](CN(C)Cc2ccncc2)Oc2c(cccc2N(C)C)C1=O | 2.32% (inactive)
19 | COc1ccc(Cl)cc1NC(=O)CN(C)C(=O)Cn1c(=O)oc2ccccc21 | 1.38% (inactive)
20 | O=C(c1cc(COc2c(F)cccc2F)on1)N1CCN(C2CCCCC2)CC1 | 10.1% (inactive)
21 | COc1ccc(-c2onc3ccc(C(=O)/C=C/N(C)C)cc23)cc1 | 6.78% (inactive)
22 | O=c1oc2ccccc2c(Nc2ccc(O)cc2)c1[N+](=O)[O-] | -6.31% (inactive)
23 | O=c1oc2ccccc2c(Nc2cccc3ccccc23)c1[N+](=O)[O-] | 20.4% (inactive)

Row | Structure (SMILES) | inhibition
24 | CCn1c(SCC(=O)Nc2ccc3c(c2)OCCO3)nnc1C1CC1 | -3.26% (inactive)
25 | CC1Cc2cc(-c3csc(NC(=O)Cc4ccccc4)n3)ccc2N1S(C)(=O)=O (stereo not given) | 54.4% (inactive)
26 | CCC(=O)Nc1nc(-c2ccc3c(c2)CC(C)N3S(C)(=O)=O)cs1 (stereo not given) | 58.2% (inactive)
27 | Cc1ccc(CCNC(=O)C2CCN(S(=O)(=O)c3ccc4c(c3)oc(=O)n4C)CC2)cc1 | -5.23% (inactive)
28 | Cc1ccc(C(=O)CSc2nc(C)cc(C)c2C(N)=O)cc1 | 69% (inactive)
29 | Cc1cc(C)c(C(N)=O)c(SCC(=O)c2cc(C)c(C)cc2C)n1 | 5.89% (inactive)
30 | CN(C)c1oc(-c2ccc(Cl)cc2)nc1S(=O)(=O)c1ccccc1 | 3.09% (inactive)
31 | COc1ccc(CS(=O)(=O)CC(C)(O)c2ccc(Cl)cc2)cc1 (stereo not given) | 8.74% (inactive)
32 | Cc1cc(C)n(-c2ccc(C(=O)OCC(=O)Nc3cc(S(C)(=O)=O)ccc3Cl)cc2)n1 | 9.43% (inactive)
33 | CC(/C=N\NC(=O)c1cc(C)oc1C)=C\c1ccccc1 | 5.28% (inactive)
34 | Cc1cc(C(=O)N/N=C/C(Cl)=C/c2ccccc2)c(C)o1 | 2.89% (inactive)
35 | COC(=O)c1cc(NC(=O)c2ccc(-c3ccccc3)cc2)ccc1Cl | -0.43% (inactive)
36 | O=C(CSc1ncn[nH]1)NCc1ccc(Cl)cc1 | 23.7% (inactive)
37 | CC(C)c1ccc(C(=O)CSc2ncn[nH]2)cc1 | -3.26% (inactive)
38 | Cc1ccc2c(c1)Oc1ccc(NC(=O)CCCl)cc1C(=O)N2 | 11.1% (inactive)
39 | Cc1ccc2c(c1)Oc1ccc([N+](=O)[O-])cc1C(=O)N2 | 3.53% (inactive)
40 | Cc1ccc(Cn2c(N)c(S(=O)(=O)c3cccs3)c3nc4ccccc4nc32)cc1 | -12% (inactive)
41 | COc1ccc(C(CNC(=O)COc2ccc(-c3ccccc3)cc2)N2CCOCC2)cc1 (stereo not given) | -6.25% (inactive)
42 | N/C(=N\[N+](=O)[O-])N1CCN(C(=O)c2ccccc2)CC1 | -7.03% (inactive)
43 | Cc1ccc(S(=O)(=O)Nc2cccc3ncccc23)cc1 | 0.6% (inactive)
44 | Cc1ccc(S(=O)(=O)Nc2ccnc3ccccc23)cc1 | -5.18% (inactive)
45 | O=S(=O)(c1ccc(=S)[nH]c1)N1CCCC1 | -0.36% (inactive)
46 | CC(CCc1ccccc1)NC(=O)CCNC(=O)c1ccccc1Cl (stereo not given) | 0.74% (inactive)

Row | Structure (SMILES) | inhibition
47 | O=C(CCSCc1ccccc1F)NCc1cccnc1 | 12.2% (inactive)
48 | O=C(Nc1nc2c(s1)CCCC2)c1cc(-c2ccncc2)nc2ccccc12 | -5.59% (inactive)
49 | O=C(Nc1nc2c(s1)CCCC2)c1cc(-c2ccccc2)nc2ccccc12 | 65.5% (inactive)
50 | COc1ccc(-c2ccc3oc(-c4ccc(OC)cc4)c(C#CC4(O)CCCCC4)c3c2)cc1 | 61.2% (inactive)
51 | COc1ccc(-c2oc3ccc(-c4ccc(OC)nc4)cc3c2-c2ccc(OC)cc2)cc1 | 3.96% (inactive)
52 | CCC(C)(C)NC(=O)C(c1cccs1)N(C(=O)c1ccn[nH]1)c1cccc(OC)c1 (stereo not given) | -8.05% (inactive)
53 | CN1CCN(c2ccc([N+](=O)[O-])c(-n3nc(-c4ccccc4)c4ccccc4c3=O)c2)CC1 | 38.4% (inactive)
54 | Cc1nn(-c2cc(N3CCCC3)ccc2[N+](=O)[O-])c(=O)c2ccccc12 | -3.75% (inactive)
55 | COc1cc(C=O)ccc1OCC(=O)N1CCOCC1 | -0.06% (inactive)
56 | CCc1nc2c(c(=O)[nH]1)C(CC)(CC)Cc1ccccc1-2 | 5.03% (inactive)
57 | CCC1(CC)Cc2ccccc2-c2nc(CN3CCOCC3)[nH]c(=O)c21 | 51.6% (inactive)
58 | O=C(Nc1cccc(S(=O)(=O)N2CCCC2)c1)c1cc(=O)[nH]c2ccccc12 | -4.61% (inactive)
59 | Cc1nc2ccc(Oc3ccccc3)cc2s1 | 7.08% (inactive)
60 | Cc1nc2ccc(NC(=O)c3ccccc3)cc2s1 | 3.89% (inactive)
61 | Cn1c(=O)n(C)c2cc(NC(=O)c3cc4ccccc4o3)ccc21 | 6.91% (inactive)
62 | COc1ccc(-n2cc(CNCCc3nc(C)cc(C)n3)c(-c3ccccc3Cl)n2)cc1 | 68.4% (inactive)
63 | COc1ccc(-n2cc(CNCCCn3ccnc3)c(-c3ccccc3Cl)n2)cc1 | 13.2% (inactive)
64 | COc1ccc(OCCN2C(=O)c3ccccc3C2=O)c([N+](=O)[O-])c1 | -4.41% (inactive)
65 | COc1cc2[nH]c(C(=O)NCCc3ccccc3)cc2c(OC)c1OC | 0.36% (inactive)
66 | COC(=O)c1cnn(-c2ccc(C)c(C)c2)c1-n1cccc1 | 3% (inactive)
67 | Cc1c(Cl)ccc2c1NC(=O)[C@]21N[C@@H](CCC(N)=O)[C@H]2C(=O)N(c3ccc(F)cc3)C(=O)[C@H]21 | -5.78% (inactive)
68 | Cc1c(Cl)ccc2c1NC(=O)C21NC(CCC(N)=O)[C@H]2C(=O)N(c3ccc(Cl)cc3)C(=O)[C@H]21 (stereo not given in full) | -9% (inactive)
69 | CC(=O)N(C)c1ccc(OCC(O)Cn2c(C)nc3ccccc32)cc1 (stereo not given) | 0.96% (inactive)

Row | Structure (SMILES) | inhibition
70 | CCC(c1nnc(SCC(=O)Nc2cc(S(C)(=O)=O)ccc2Cl)n1Cc1ccccc1)N(C)C (stereo not given) | -14.3% (inactive)
71 | C=CCSc1n[nH]c(-c2ccc(OCCC)cc2)n1 | 56.7% (inactive)
72 | C=CCSc1n[nH]c(-c2ccc(OC)cc2)n1 | -6.49% (inactive)
73 | Cc1ccc(NC(=O)c2ccc(OC(=O)COc3ccc(Cl)c(C)c3)cc2)cc1 | -2.96% (inactive)
74 | COc1ccc(Cc2[nH]n3c(=O)c(Cl)c(C)nc3c2-c2ccccc2)cc1 | 35.3% (inactive)
75 | O=C(Cn1nc(CNc2ccc(Cl)cc2)[n+]2c1CCCCC2)c1ccccc1 | 0.81% (inactive)
76 | O=C(Cn1nc(CNc2ccc(Br)cc2)[n+]2c1CCCCC2)c1ccc([N+](=O)[O-])cc1 | 64.9% (inactive)
77 | CCCCN1C(=O)C(=O)N(c2ccccc2)C1=S | 5.31% (inactive)
78 | COC(=O)CN(C(=S)Nc1ccc(F)cc1)C1CC(=O)N(c2ccccc2)C1=O (stereo not given) | 5.39% (inactive)
79 | O=C(O)/C(=C\c1ccc2ccccc2c1)c1cccc2ccccc12 | 2.24% (inactive)
80 | CN1C(=O)/C(=C/c2ccccc2Cl)Sc2ccc(C(=O)N3CCCC3)cc21 | 69.8% (inactive)
81 | COc1ccc(/C=C2\Sc3ccc(C(=O)N4CCCC4)cc3N(C)C2=O)cc1OC | 7.11% (inactive)
82 | Cn1ncc([N+](=O)[O-])c1C(=O)Nc1ccc(-c2nc3ccccc3o2)cc1 | 1.46% (inactive)
83 | COc1ccc(/C=C/C(=O)NCCOc2ccc(C)cc2)cc1 | -2.38% (inactive)
84 | NC(=O)CC(NC(=O)c1ccccc1)c1ccc(NC2CCCC2)c([N+](=O)[O-])c1 (stereo not given) | 0.75% (inactive)
85 | CN(C)CCCn1c2c(c(SCC(=O)Nc3cccc4ccccc34)nc1=O)CCC2 | 0.83% (inactive)
86 | c1ccc(C[C@H]2CNCCN2CCc2cccc3ccccc23)cc1 | 53.6% (inactive)
87 | Fc1cccc(CCN2CCNC[C@@H]2Cc2ccccc2)c1 | -4.28% (inactive)
88 | CCOC(=O)N1CCC(NC(=O)C2CCN(S(=O)(=O)c3cnc[nH]3)CC2)CC1 | -6.34% (inactive)
89 | Cc1ccc(S(=O)(=O)N2CCN(C(=O)Cn3c(=O)oc4ccccc43)CC2)c(C)c1 | 3.86% (inactive)
90 | CC(C)N(C(=O)[C@H]1CC(CC(=O)NCc2ccco2)C(=O)N2CCc3c([nH]c4ccccc34)[C@]12C)C(C)C (stereo not given in full) | 2.78% (inactive)
